# Screening data deposited in PubChem by National Center for Advancing Translational Sciences (NCATS).
# Shiga inhibitor: blocks Shiga toxin action in Vero cells; Vero cells, Shiga toxin protein synthesis inhibition reporter; inhibition, % at 38.7 µM; actives 9.2% (n = 290,000); AID 2315; in the data active = inhibition mostly above about 28%, no sharp cut-off; inactive = mostly below about 43%; also: 0% is about no effect
# NS1 inh: blocks influenza NS1 protein function | Potency, µM (doses to about 46.1 µM), for inactives: at the highest dose activity, positive = more growth | actives 0.4% (n = 270,000) | AID 2326; calls by dose curve; also: potency is read from the fitted curve at half-maximal effect; actives are rising curves; nearly all actives have a fitted effect of over 50% in size
#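 S. cerevisiae expressing influenza A NS1, grown in glucose, washed, then diluted 1:100 into pH 6.0 -URA galactose medium with 23 nl compound. Growth recovery read as OD600; NS1-free strain serves as control.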
# CHX counter: counter-screen hit for Shiga toxin inhibitors, cycloheximide | cell reporter, cycloheximide protein synthesis inhibition counterscreen | AID 2314 | actives 12% (n = 300,000) | max response, %; in the data active = max response mostly above about 13%, no sharp cut-off; inactive = mostly below about 14%; also: read at 38.3 µM for the half of the compounds with a filed dose; 0% is about no effect
# Pf growth 48h: inhibits P. falciparum growth in the first generation, 48 h | P. falciparum luciferase growth in erythrocytes, 48 h | Potency, µM (top dose mostly 28.7 µM), without a hit: top-dose activity change, negative = inhibition, usual class: inhibitors | actives 5.9% (n = 310,000) | AID 504832; also: potency is read from the fitted curve at half-maximal effect; % is scaled to controls: 0 for no effect and ±100 for the full control effect
#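 Erythrocytes infected with P. falciparum carrying an integrated firefly luciferase reporter (2% hematocrit, 0.1% parasitemia final) were exposed to compounds in RPMI 1640 with 0.5% Albumax at 37 C, 5% CO2. Growth inhibition was scored as reduced luminescence.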
# Pf growth 96h: P. falciparum growth inhibition at 96 hours; P. falciparum luciferase reporter growth, 96 h; Potency, µM (top dose mostly 28.7 µM), without a hit: top-dose activity change, negative = inhibition, usual class: inhibitors; actives 6.9% (n = 320,000); AID 504834; also: potency is read from the fitted curve at half-maximal effect; % is scaled to controls: 0 for no effect and ±100 for the full control effect
#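 P. falciparum expressing integrated firefly luciferase, in erythrocytes at 2% hematocrit, 0.05% parasitemia, incubated with compounds 96 h at 37 C, 5% CO2. Growth inhibition read as loss of luminescence; two-generation exposure targets delayed-death apicoplast inhibitors.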
# Starred values were filed as active, the others as inactive; i = inactive; ? = inconclusive; . = no result given. Compounds with a hit are over-represented: about 21% of the library has one in this group of screens. Unless noted, calls follow the shape of the dose curve; as a rule, active = well fitted inhibition curve with a large enough effect; inconclusive = small, poorly fitted or top-dose-only effect, or another doubt; inactive = no such curve, though single readings can be large or run the other way.
SMILES,Shiga inhibitor,NS1 inh,CHX counter,Pf growth 48h,Pf growth 96h
CN1CCCN(S(=O)(=O)c2ccccc2)c2nc3ccccc3nc21,.,.,.,57%,-13%
O=C1CC(c2ccncc2)c2cc3c(cc2N1)OCO3 (centres undefined),13,4%,-3,-2%,.
COc1ccc(CNc2ccccc2SC)cc1OC,33,-4%,37*,.,-52%
O=C(N/N=C/c1ccccc1O)C1SCCCS1,40,.,26*,?,?
O=C(CCNS(=O)(=O)c1ccc(OC(F)(F)F)cc1)NCCc1c[nH]c2ccccc12,.,.,.,?,10µM*
Cc1ccc(C(=O)/C=C2\NCCNC2=O)cc1,10*,-9%,32*,162%,-29%
C=C(NCc1ccccc1)c1ccccc1O,.,.,.,-9%,-14%
CCn1cc(C(=O)N2CCCC(CO)(Cc3ccccc3C)C2)cn1 (centres undefined),-5,3%,16,-2%,9%
CCn1cc(C(=O)N2CCc3ccccc32)c(=O)c2cc(S(=O)(=O)N3CCOCC3)ccc21,-5,-2%,1,?,34%
Cc1ccc(C(=O)Nc2cccc(C(=O)O)c2)cc1S(=O)(=O)N1CCCCC1,132*,?,87*,47%,28%
COCCNC(=O)C(=O)Nc1ccc(Cl)cc1C,54*,.,32*,68%,?
O=C(c1cc(-c2ccccc2O)on1)N1CCc2ccccc2C1,51,-60%,25*,.,28%
COc1ccc(N2Cc3cccc(C(=O)O)c3C2=O)cc1,43,-87%,19,.,33%
COC(OC)C1Nc2ccccc2C(=O)N1c1ccc(F)cc1 (centres undefined),.,.,.,?,0%
CO/N=C(/C(=O)N[C@@H]1C(=O)N2C(C(=O)O)=C(C[n+]3ccc(N)n3CCO)CS[C@H]12)c1csc(N)n1,.,.,.,-6%,11µM*
Cc1ccc(C)c(NC(=O)C(Sc2nc3ccccc3c(=O)n2CC(C)C)c2ccccc2)c1 (centres undefined),20,12%,-3,3.7µM*,2.6µM*
CSCCNC(=O)c1ccc2nc(C3CCCCC3)oc2c1,86*,-63%,20*,?,?
COc1ccc(/C=N/NC(=O)c2ccc3c(c2)OCO3)c(C(=O)O)c1OC,25,25%,11*,15%,-13%
Cc1onc(-c2cccc(Cl)c2Cl)c1C(=O)O/N=C(\N)c1ccc([N+](=O)[O-])o1,32,-3%,9.1*,?,10µM*
C=CCn1c2ccccc2c(=O)c2cc(C#Cc3cc(OC)cc(OC)c3)ccc21,.,.,.,12µM*,?
CCOc1ccc(C(=O)NC(=S)N(Cc2ccccc2)Cc2ccccc2)cc1,-12,0%,10,?,2.6µM*
COc1ccc(C(CC(=O)NCC(OC)OC)NS(=O)(=O)c2ccc(Cl)cc2)cc1 (centres undefined),-20,.,-14,4%,?
CC1CC(C)(C)NC(=S)N1CCC(=O)N1CCc2ccccc2C1 (centres undefined),-7,.,2,-11%,?
CCc1ccc(C(=O)COC(=O)c2n[nH]c3ccccc23)cc1,87*,.,48*,130%,120%
O=C(COc1ccc(Br)cc1)NNC(=O)c1ccc(-n2cncn2)c([N+](=O)[O-])c1,.,.,.,-1%,-9%
SMILES,Shiga inhibitor,NS1 inh,CHX counter,Pf growth 48h,Pf growth 96h
CCc1nnc(NC(=O)C2CCCN(c3nc4ccccc4s3)C2)s1 (centres undefined),26,-5%,4,14%,4%
CCOC(=O)c1ccccc1NC(=O)COC(=O)C1CCN(S(=O)(=O)c2ccccc2C(=O)OC)CC1,.,.,.,-27%,?
Cn1cc(C(=O)NCCc2ccccc2)c(=O)c2cc(S(=O)(=O)N3CCOCC3)ccc21,.,-18%,.,.,.
Cc1ccc(-c2c(C(=O)N/N=C/c3ccc(C)o3)nnn2-c2nonc2N)cc1,-5,15%,-6,?,2.3µM*
CC1CC1C(=O)NCCc1ccc(Cl)cc1 (centres undefined),27,3%,17,-25%,-17%
CN(c1ccccc1)S(=O)(=O)c1cccc(NC(=O)CSc2nncs2)c1,-3,0%,-2,-15%,?
CCOc1cc(C(=O)N2CCN(c3ccc(C(C)=O)cc3)CC2)cc(OCC)c1OCC,3,-19%,0,?,.
CCCCS(=O)(=O)N1CCC(C(=O)NCC2CCCO2)CC1 (centres undefined),-6,7%,6,1%,3%
O=C(Nc1nc(-c2ccc3c(c2)OCCO3)cs1)c1ccc(S(=O)(=O)N2CCCCC2)cc1,3,6%,-2,12µM*,?
